Assay outcomes deposited in PubChem by several laboratories.
VCAM1 TNFa inh: reduces TNF alpha induced VCAM1 expression in HUVEC; AID 802; inhibition, % at 2 µM; 95,000 compounds, 0.48% hits; HUVEC TNFa-induced VCAM-1 immunofluorescence, high-content imaging;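 active = inhibition above the batch mean plus 3 SD, with images confirmed as a hit by eye, cut at about 37% in these data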
TNFa cytotox: HUVEC cytotoxicity counter-screen, TNF alpha stimulated; AID 848; 93,000 compounds, 0.17% hits; cell count reduction, % at 2 µM; HUVEC TNFalpha-stimulated, Hoechst cell count, imaging;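 active = cell count reduction exceeding the screen mean by over 5 SD, scaled to untreated wells per plate, cut at about 78% in these data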;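 also: cells counted after 24 h of TNF alpha exposure following the 1 h pretreatment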
S1P2 agonist: agonists of human S1P2 receptor | O95136 | S1P2-expressing cell line, agonist reporter read-out | activation, % at 4.5 µM | 97,000 compounds, 0.46% hits; in the data active = activation above about 16%
Target sequence (O95136 whole entry, looked up): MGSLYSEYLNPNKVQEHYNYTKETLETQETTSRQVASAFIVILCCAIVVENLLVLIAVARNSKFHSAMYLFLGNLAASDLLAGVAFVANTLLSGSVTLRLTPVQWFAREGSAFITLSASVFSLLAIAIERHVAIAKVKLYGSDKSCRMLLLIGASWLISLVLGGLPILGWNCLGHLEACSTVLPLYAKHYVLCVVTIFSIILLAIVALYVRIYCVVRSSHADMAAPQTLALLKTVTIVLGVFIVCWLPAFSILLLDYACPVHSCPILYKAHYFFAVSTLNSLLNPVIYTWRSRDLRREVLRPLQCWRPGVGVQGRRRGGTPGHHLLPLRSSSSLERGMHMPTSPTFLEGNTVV
F-actin modifier: alters cytoskeleton assembly in HUVEC cells; 91,000 compounds, 0.18% hits; HUVEC TNFa F-actin phalloidin imaging, high content; inhibition, % at 2 µM;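 active = inhibition above the batch mean plus 3 SD and confirmed as a hit by visual image inspection, cut at about 30% in these data, passing the limit was not always enough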
E-sel TNF inh: blocks E-selectin expression induced by TNF alpha; AID 1246; inhibition, % at 2 µM; 120,000 compounds, 0.71% hits; HUVEC TNFa-induced E-selectin immunofluorescence, high content;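 active = inhibition above the batch mean plus 3 SD, and confirmed as a hit on visual image review, cut at about 43% in these data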
S1P2 blocker: blocks the human S1P2 receptor | 97,000 compounds, 0.21% hits | inhibition, % at 5 µM | AID 736 | O95136 | cell-based S1P2 antagonist assay, inhibition at 5 uM; in the data active = inhibition above about 45%;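 also: CRE beta-lactamase reporter cells expressing human S1P2 stimulated with S1P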
Each line names hits and unclear results; the compound was inactive in the other large screens. Shown are actives, neighbours in structure and some others; about 1.6% of the full set was active somewhere.

O=C(Nc1cccs1)Nc1c(F)c(F)c(F)c(F)c1F	E-sel TNF inh 69 (no result: VCAM1 TNFa inh, TNFa cytotox, S1P2 agonist, F-actin modifier, S1P2 blocker)
CC(Sc1nc(N)cc(=O)[nH]1)C(=O)NC1CCCCC1 (stereo unspecified)	VCAM1 TNFa inh 94
COCCN1C(=O)c2ccccc2C(C(=O)N2CCN(c3ccccn3)CC2)C1c1ccc(F)cc1 (stereo unspecified)	none
Cc1c(N=C/C=C2/N(C)c3ccccc3C2(C)C)c(=O)n(-c2ccccc2)n1C	none
CC1CCCCC1NS(=O)(=O)c1ccc(S(=O)(=O)NCc2ccncc2)cc1 (stereo unspecified)	S1P2 blocker 55
CO/N=C/c1ccc(Sc2ccccc2N)c([N+](=O)[O-])c1	S1P2 agonist 17
CN(C1=NC(=O)C(CC(=O)Nc2ccc(Br)cc2)S1)c1ccc(O)cc1 (stereo unspecified)	none
Cc1ccc(-c2nc3cnccn3c2Nc2c(C)cccc2C)o1	none (no result: E-sel TNF inh)
O=C(Cn1cnc2c(nnn2Cc2ccc(F)cc2)c1=O)NCc1ccco1	S1P2 agonist 33
O=C(O)C1CC=CCC1C(=O)N1CCN(c2nc(-c3ccccc3)c3ccccc3n2)CC1 (stereo unspecified)	S1P2 agonist 21 (no result: E-sel TNF inh)
O=C(O)CCCC(=O)N1CCN(c2nc(-c3ccccc3)c3ccccc3n2)CC1	S1P2 agonist 38 (no result: E-sel TNF inh)
CCOc1cc(N2CCOCC2)c(OCC)cc1NS(=O)(=O)c1ccc(Cl)s1	E-sel TNF inh 89
CCOC(=O)N1CCC(N2CCN(S(=O)(=O)c3ccc(NC(C)=O)cc3)CC2)CC1	E-sel TNF inh 100
COc1cc(S(=O)(=O)N(Cc2ccccn2)Cc2ccco2)ccc1-n1cnnn1	E-sel TNF inh 55
Cc1ccc(-c2noc(CCC(=O)N3CCCc4ccccc43)n2)cc1	S1P2 agonist 43 (no result: E-sel TNF inh)
[O-][n+]1onc2c1C(N1CCOCC1)CCC2N1CCOCC1 (stereo unspecified)	E-sel TNF inh 82
O=C1NC(=Nc2cccc(Cl)c2)SC1Cc1cccc(Cl)c1Cl (stereo unspecified)	none
O=C(O)c1c[nH]c2ccc(S(=O)(=O)N3CCOCC3)cc12	VCAM1 TNFa inh 55 (no result: E-sel TNF inh)
O=C(CCCn1c(=S)[nH]c2cc3c(cc2c1=O)OCO3)N1CCN(c2ccccc2F)CC1	S1P2 agonist 31
CCOc1ccc(CNC(=O)CCc2cn(Cc3ccccc3)c3ccccc23)cc1	none (no result: VCAM1 TNFa inh, TNFa cytotox, S1P2 agonist, F-actin modifier, S1P2 blocker)
C[n+]1ccccc1COc1ccc(C(C)(C)C)cc1	none (no result: VCAM1 TNFa inh, TNFa cytotox, S1P2 agonist, F-actin modifier, S1P2 blocker)
CCN(CC)S(=O)(=O)c1ccc(N2CCCC2)c(C(=O)Nc2ccc(OC)c(Cl)c2)c1	none (no result: VCAM1 TNFa inh, TNFa cytotox, S1P2 agonist, F-actin modifier, S1P2 blocker)
O=C(c1cccc(C(F)(F)F)c1)C1CCCN(Cc2cccn2-c2ccccn2)C1 (stereo unspecified)	none (no result: VCAM1 TNFa inh, TNFa cytotox, S1P2 agonist, F-actin modifier, S1P2 blocker)
CCOC(=O)c1[nH]c2ccccc2c1NC(=S)Nc1cccc(C)c1C	none (no result: VCAM1 TNFa inh, TNFa cytotox, S1P2 agonist, F-actin modifier, S1P2 blocker)
O=C1c2ccccc2-c2ncnc3cccc1c23	E-sel TNF inh 65
C=CCOc1ccc(CNc2ccc(NC(=O)CC(C)C)cc2)cc1OC	none (no result: VCAM1 TNFa inh, TNFa cytotox, S1P2 agonist, F-actin modifier, S1P2 blocker)
CCC(=O)Nc1nc(-c2ccccc2)ns1	VCAM1 TNFa inh 58 (no result: TNFa cytotox)
COc1ccc2[nH]c(=O)c(CN(Cc3ccc4c(c3)OCO4)C(C)=O)cc2c1	F-actin modifier 36
CC12CCC(C(=O)N(CC(O)CN3CCCCC3)C1=O)C2(C)C (stereo unspecified)	none
COc1cccc(-n2c(SCC(=O)NCc3cccs3)nc3ccccc3c2=O)c1	none (no result: VCAM1 TNFa inh, TNFa cytotox, S1P2 agonist, F-actin modifier, S1P2 blocker)
Fc1ccc(COc2ccccc2-c2ccnc3ncnn23)cc1	none (no result: VCAM1 TNFa inh, TNFa cytotox, S1P2 agonist, F-actin modifier, S1P2 blocker)
COC(=O)C1C(c2ccc(Br)cc2)Nc2nnc(C(F)(F)F)n2C1(C)O (stereo unspecified)	none (no result: VCAM1 TNFa inh, TNFa cytotox, S1P2 agonist, F-actin modifier, S1P2 blocker)
COCCNC(=O)c1cc2nc3c(c(C(F)(F)F)n2n1)CCc1ccccc1-3	none (no result: VCAM1 TNFa inh, TNFa cytotox, S1P2 agonist, F-actin modifier, S1P2 blocker)
c1ccc(-c2nc(N3CCNCC3)nc3ccccc23)cc1	S1P2 agonist 20
O=C(NCCN1CCOCC1)c1c[nH]c2ccc(S(=O)(=O)N3CCOCC3)cc2c1=O	none (no result: VCAM1 TNFa inh, TNFa cytotox, S1P2 agonist, F-actin modifier, S1P2 blocker)
CCOC(=O)C[n+]1c(C)sc2ccc(OC)cc21	E-sel TNF inh 66
Cc1ccc(-c2csc3ncnc(Sc4nnc(CN5CCCCCC5=O)o4)c23)cc1	S1P2 blocker 52 (no result: E-sel TNF inh)
Cc1ccc(-c2csc3ncnc(SCC(=O)Nc4nnc(C)s4)c23)cc1	none
COc1ccc(/C=C2/C(=O)OCc3cc(OC)c(OC)cc32)cc1	none (no result: VCAM1 TNFa inh, TNFa cytotox, S1P2 agonist, F-actin modifier, S1P2 blocker)
CSc1nnc2n(-c3ccccc3)c(=O)c3c4c(sc3n12)CCC4	VCAM1 TNFa inh 58
Cc1ccc(N)cc1S(=O)(=O)N(C)C	E-sel TNF inh 55 (no result: VCAM1 TNFa inh, TNFa cytotox, S1P2 agonist, F-actin modifier, S1P2 blocker)
Cc1ccc(N2CC(C(=O)Nc3ccc4c(c3)OCO4)CC2=O)cc1 (stereo unspecified)	TNFa cytotox 89
Cc1cccc(C)c1NC(=O)Nc1cccs1	none (no result: F-actin modifier, E-sel TNF inh)
CCOC(=O)C1=C(C)N(C)C(=S)NC1c1cc(OC)ccc1OC (stereo unspecified)	none (no result: VCAM1 TNFa inh, TNFa cytotox, S1P2 agonist, F-actin modifier, S1P2 blocker)
CCO/C(=C/c1sc2ccc(OC)cc2[n+]1CCCS(=O)(=O)[O-])CC	none
